Assay [1] relates to Wnt5a (protein binding on small-molecule microarray). Put plainly: Wnt5a binders on small-molecule microarray, primary screen, biophysical, 635/667 nm fluorescence (AID 1142).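 Also: fluorescence read at 667 nm with signal to noise per printed feature.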 The settings on record: 635 nm fluorescence, higher = more signal.
The nature of assay [2]: cell viability in Huh7 cells, primary screen, cytotoxicity control for HCV replication inhibitor project, CellTiter-Glo luminescence, basal, 48 h (AID 1143).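 Also: Huh7 hepatoma cells carrying a hepatitis C replication reporter with no stimulus; test concentration not given here.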 Particulars: Huh7 HCV replicon, higher = more signal, called active from +8 up or from −8 down. A general note: ATP-based viability assays read luminescence as a measure of living cells.
Assay [3] is described as follows: P. aeruginosa biofilm formation inhibitors, primary screen, PAO1 strain, BacTiter-Glo luminescence, LB-PBS (AID 1144). Particulars: 12 h, higher = more signal.
A short description of assay [4]: CREB reporter modulators without forskolin, primary screen, cell-based, PC12, CRE-LacZ reporter, unstimulated (AID 1145). Particulars: no forskolin, luminescence, 4.5 h, higher = more signal, called active from +8 up or from −8 down.
A short description of assay [5]: CREB reporter modulators under forskolin, primary screen, cell-based, PC12, CRE-LacZ reporter, forskolin-stimulated (AID 1146).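 Also: PC12 cells with 6xCRE LacZ reporter stimulated by forskolin 10 µM; beta-galactosidase reporter signal reflecting CREB driven transcription.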 The settings on record: luminescence, 4.5 h, higher = more signal, called active from +8 up or from −8 down.
Assay [6] addresses Streptavidin (Streptomyces avidinii) (UniProt P22629). Put plainly: streptavidin binders on small-molecule microarray, primary screen, artefact control for SMM compound annotation, biophysical, 635/667 nm fluorescence (AID 1147).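 Also: signal reflects streptavidin binding to arrayed compounds as a control protein.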 Particulars: streptavidin binding, higher = more signal.
Assay [7] is described as follows: small-molecule binders of probe aInhba, primary screen, biochemical, small-molecule microarray, 635/667 nm fluorescence (AID 1148).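 Also: score merges 667nm spot fluorescence with signal-to-noise for antibody binding to printed compounds.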 The settings on record: higher = more signal.
For assay [8], the target named is Torsin-1A (Homo sapiens) (UniProt O14656). The experiment in a line: torsin A binders from cell lysate, primary screen, small-molecule microarray, wild-type, 635/667 nm (AID 1149). Particulars: COS7 hTOR1A-WT lysate, 635 nm fluorescence, higher = more signal.
Chain of Torsin-1A (Homo sapiens) (O14656 whole entry, looked up): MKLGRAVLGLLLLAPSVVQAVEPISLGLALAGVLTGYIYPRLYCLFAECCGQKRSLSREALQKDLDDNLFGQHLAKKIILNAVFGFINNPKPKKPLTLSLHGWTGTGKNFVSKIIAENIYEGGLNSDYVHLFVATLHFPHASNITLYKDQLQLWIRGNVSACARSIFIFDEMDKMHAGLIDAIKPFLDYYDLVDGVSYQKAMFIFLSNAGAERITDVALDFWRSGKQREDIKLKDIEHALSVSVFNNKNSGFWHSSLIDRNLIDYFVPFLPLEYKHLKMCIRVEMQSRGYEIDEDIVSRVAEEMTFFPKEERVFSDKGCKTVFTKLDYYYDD
Assay [9] has the same target. The experiment in a line: small-molecule binders of mutant TOR1A in lysate, primary screen, cell lysate, small-molecule microarray, COS7 lysate, 635/667 nm fluorescence (AID 1150).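 Also: score pools 667 nm emission and signal to noise measuring lysate protein binding.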 The settings on record: COS7 hTOR1A mutant lysate, 635 nm fluorescence, higher = more signal.
The test system of assay [10] is Sonic hedgehog protein (Shh). The experiment in a line: small-molecule binders of Shh protein, primary screen, biochemical, small-molecule microarray, 635/667 nm fluorescence (AID 1151).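 Also: Shh protein binding to compounds spotted on small-molecule microarray slides; score combines spot fluorescence intensity with signal-to-noise across triplicate slides.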 Particulars: small-molecule microarray binding, 635 nm fluorescence; higher = more signal.
A short description of assay [11]: E. coli DRC41 culture turbidity changes, primary screen, E. coli filamentation inducer project, strain DRC41, OD650, 48 h (AID 1152).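 Also: E. coli MC1000 strain DRC41 lacking acrAB efflux pump and sulA.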 Particulars: E. coli DRC41 (acrAB sulA), higher = more signal, called active from +8 up or from −8 down.
Assay [12] can be described thus: small-molecule binders of probe aLefty1, primary screen, biochemical, small-molecule microarray, 635/667 nm fluorescence (AID 1153).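 Also: score merges spot fluorescence with signal-to-noise ratio from the scanned slide images.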 Particulars: higher = more signal.
A short description of assay [13]: PSAC antagonists in infected red cells, primary screen, cell-based, P. falciparum Indochina, OD700, 1 h (AID 1154). Particulars: P. falciparum Indochina infected RBC osmotic lysis, higher = more signal, called active from +8 up or from −8 down.
Assay [14] can be described thus: PSAC antagonists in infected red cells, primary screen, cell-based, P. falciparum Indochina, OD700, 2 h (AID 1155).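 Also: lysis reports solute entry through the parasite surface anion channel PSAC; channel blockers reduce lysis of infected cells.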 Particulars: P. falciparum Indochina infected erythrocytes, osmotic lysis OD700; higher = more signal, called active from +8 up or from −8 down.
Assay [15] can be described thus: osmotic lysis modulators in infected erythrocytes, primary screen, PSAC antagonist project, cell-based, P. falciparum Indochina, OD700, 3 h (AID 1156). The settings on record: higher = more signal, called active from +8 up or from −8 down.
A short description of assay [16]: PSAC antagonists in infected red cells, primary screen, cell-based, P. falciparum Indochina, OD700, 18 h (AID 1157). The settings on record: P. falciparum Indochina infected erythrocytes, osmotic lysis OD700, 18 h; higher = more signal, called active from +8 up or from −8 down.
The nature of assay [17]: modulators of S6 phosphorylation in cells, primary screen, cell-based, A549, cytoblot, luminescence, serum-stimulated (AID 1158).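 Also: serum-stimulated A549 lung adenocarcinoma cells; signal is phosphorylated S6 detected by cytoblot immunostaining with HRP secondary.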 Particulars: A549 phospho-S6 cytoblot, 5 h, higher = more signal.
For assay [18], the target named is NADPH oxidase 2 (Homo sapiens) (UniProt P04839). The experiment in a line: NOX2-dependent H2O2 signal modulators, primary screen, NOX inhibitor project, cell-based, HEK293-NOX2, PMA-stimulated, Amplex Red fluorescence (AID 1159). Also: test concentration not given here. The settings on record: 45 min, higher = more signal, called active from +8 up or from −8 down.
Chain of NADPH oxidase 2 (Homo sapiens) (P04839 whole entry, looked up): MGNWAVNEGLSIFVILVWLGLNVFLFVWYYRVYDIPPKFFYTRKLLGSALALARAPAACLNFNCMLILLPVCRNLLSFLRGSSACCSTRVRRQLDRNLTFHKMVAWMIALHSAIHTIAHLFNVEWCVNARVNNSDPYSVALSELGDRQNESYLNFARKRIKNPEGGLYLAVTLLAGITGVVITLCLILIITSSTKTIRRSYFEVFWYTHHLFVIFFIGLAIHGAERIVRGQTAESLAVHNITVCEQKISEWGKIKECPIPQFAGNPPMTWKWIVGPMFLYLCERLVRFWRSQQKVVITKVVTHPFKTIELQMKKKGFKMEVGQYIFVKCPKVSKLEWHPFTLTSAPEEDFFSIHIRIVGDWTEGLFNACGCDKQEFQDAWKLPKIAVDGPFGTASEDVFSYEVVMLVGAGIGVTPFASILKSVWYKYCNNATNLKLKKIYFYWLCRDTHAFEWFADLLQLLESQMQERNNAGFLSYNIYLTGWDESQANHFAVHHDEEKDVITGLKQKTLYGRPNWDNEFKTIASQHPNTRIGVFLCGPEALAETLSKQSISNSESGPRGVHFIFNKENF
For assay [19], the target named is NADPH oxidase 4 (Homo sapiens) (UniProt Q9NPH5). Put plainly: NOX4-dependent H2O2 signal modulators, primary screen, NOX inhibitor project, cell-based, HEK293-NOX4, tetracycline-induced, Amplex Red fluorescence (AID 1160). The settings on record: 45 min, higher = more signal, called active from +8 up or from −8 down.
Chain of NADPH oxidase 4 (Homo sapiens) (Q9NPH5 whole entry, looked up): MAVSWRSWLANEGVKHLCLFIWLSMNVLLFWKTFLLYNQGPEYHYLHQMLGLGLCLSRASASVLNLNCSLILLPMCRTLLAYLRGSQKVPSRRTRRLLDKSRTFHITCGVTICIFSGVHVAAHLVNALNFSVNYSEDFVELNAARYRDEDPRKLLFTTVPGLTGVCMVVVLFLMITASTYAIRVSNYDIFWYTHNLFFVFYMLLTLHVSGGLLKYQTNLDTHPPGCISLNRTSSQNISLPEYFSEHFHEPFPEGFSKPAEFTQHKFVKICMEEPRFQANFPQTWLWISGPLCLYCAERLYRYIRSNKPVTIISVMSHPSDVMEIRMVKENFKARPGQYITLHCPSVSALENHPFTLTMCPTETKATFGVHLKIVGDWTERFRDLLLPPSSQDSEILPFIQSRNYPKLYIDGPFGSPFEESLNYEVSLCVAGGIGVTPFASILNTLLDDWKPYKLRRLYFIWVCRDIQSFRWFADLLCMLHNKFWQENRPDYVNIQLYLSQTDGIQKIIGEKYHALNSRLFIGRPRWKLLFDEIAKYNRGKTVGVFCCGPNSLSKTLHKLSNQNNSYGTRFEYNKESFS
In assay [20] the target is NADPH oxidase 5 (Homo sapiens) (UniProt Q96PH1). The experiment in a line: NOX5-dependent H2O2 signal modulators, primary screen, NOX inhibitor project, cell-based, HEK293-NOX5, Amplex Red fluorescence (AID 1161). The settings on record: HEK293-NOX5, ionomycin, 45 min, higher = more signal.
Chain of NADPH oxidase 5 (Homo sapiens) (Q96PH1 whole entry, looked up): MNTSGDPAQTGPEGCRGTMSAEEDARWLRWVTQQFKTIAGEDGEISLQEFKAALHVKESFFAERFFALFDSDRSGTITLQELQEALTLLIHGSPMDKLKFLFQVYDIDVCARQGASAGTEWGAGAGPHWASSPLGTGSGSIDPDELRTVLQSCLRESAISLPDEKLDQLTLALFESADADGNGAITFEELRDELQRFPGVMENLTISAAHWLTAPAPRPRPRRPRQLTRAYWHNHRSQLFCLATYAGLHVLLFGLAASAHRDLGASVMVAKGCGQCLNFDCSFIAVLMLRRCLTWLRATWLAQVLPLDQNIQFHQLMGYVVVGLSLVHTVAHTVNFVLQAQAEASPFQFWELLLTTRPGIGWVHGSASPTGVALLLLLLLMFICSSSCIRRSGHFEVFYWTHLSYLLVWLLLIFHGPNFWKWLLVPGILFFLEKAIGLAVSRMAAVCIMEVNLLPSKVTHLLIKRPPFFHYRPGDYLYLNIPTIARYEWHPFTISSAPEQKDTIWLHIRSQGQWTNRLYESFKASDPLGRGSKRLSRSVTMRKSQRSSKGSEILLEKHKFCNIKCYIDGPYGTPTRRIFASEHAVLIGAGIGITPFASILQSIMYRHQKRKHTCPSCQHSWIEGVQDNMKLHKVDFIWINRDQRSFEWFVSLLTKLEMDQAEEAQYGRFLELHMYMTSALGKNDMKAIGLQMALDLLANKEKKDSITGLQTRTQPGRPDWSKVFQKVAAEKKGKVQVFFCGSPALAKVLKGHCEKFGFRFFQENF

Activity calls are given as the source filed them. Unless noted, no rule for the calls is given here.

Chain of Streptavidin (Streptomyces avidinii) (P22629 whole entry, looked up): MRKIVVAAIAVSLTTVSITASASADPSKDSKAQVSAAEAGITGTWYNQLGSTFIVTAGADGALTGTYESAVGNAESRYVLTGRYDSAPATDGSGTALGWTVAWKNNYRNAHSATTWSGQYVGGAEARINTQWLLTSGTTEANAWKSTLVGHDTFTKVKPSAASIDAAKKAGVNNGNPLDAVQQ

Consider `COc1cccc([C@H]2Oc3ccc(OC)cc3C(=NO[C@H](C)c3cn([C@@H]4COC[C@H]4O)nn3)[C@@H]2O)c1`, for which the composite z-score in assay [1] was -0.104; in assay [6], 1.44; in assay [7], -0.182; in [8], -0.102; in assay [9], -0.119; in assay [10], -0.223. In [12], the composite z-score was -0.235. In addition, the z-score was -2.16 (inactive) in assay [2]; -0.302 (inactive) in [3]; 6.84 (inactive) in assay [4]; 0.258 (inactive) in [5]; -1.79 (inactive) in assay [11]; 0.162 (inactive) in assay [13]. The z-score in assay [14] is -1.17 (inactive); in [15] it was 1.91 (inactive); in assay [16], -1.69 (inactive); in assay [17] it was 0.444; in [18], -0.683 (inactive); in assay [19] it was -0.721 (inactive). The z-score in [20] was -3.94.
For the compound `COc1ccc(OC[C@H]2Cc3c(-c4ccccc4)nc4c(c3CO2)CN(CCOc2ccccc2)CC4)cc1`, the composite z-score in [1] stood at 0.133; in assay [6], 0.633; in [7] it was 0.109; in assay [8] it was 0.086; in assay [9] it was 0.534; in assay [10], 1.37. Besides, the composite z-score in assay [12] was -0.0141. In addition, the z-score was -3.41 (inactive) in [2]; -1.27 (inactive) in [3]; 5.99 (inactive) in [4]; -1.02 (inactive) in assay [5]; 0.481 (inactive) in [11]; 15.4 (active) in assay [13]. Further, the z-score in [14] was 0.946 (inactive); in [15], 0.661 (inactive); in assay [16] it was -0.718 (inactive); in assay [17], 1.76; in assay [18], -0.0596 (inactive); in assay [19] it was -1.68 (inactive). The z-score in assay [20] was -1.04.
Take `O=C1CCCC2OC12C(O)CCc1ccccc1` (stereo not given): the composite z-score was 0.154 in assay [1]; 0.035 in assay [6]; -0.214 in assay [7]; 0.0994 in assay [8]; -0.0582 in assay [9]; 0.174 in assay [10]. In [12], this compound showed a composite z-score of -0.541. For the same compound, the z-score was 0.564 (inactive) in assay [2]; 0.357 (inactive) in [3]; 1.18 (inactive) in assay [4]; 0.0396 (inactive) in [5]; 0.508 (inactive) in assay [11]; -0.272 (inactive) in assay [13]. For the same compound, the z-score is -0.521 (inactive) in assay [14]; -0.0749 (inactive) in assay [15]; -0.169 (inactive) in assay [16]; 0.172 in [17]; 0.504 (inactive) in assay [18]; -0.142 (inactive) in assay [19]. This compound also showed a z-score in assay [20] of 0.0429.
Turning to `COCCCNC(=O)[C@@]1(Sc2ccc(C)cc2)CC(=O)N(Cc2ccccc2)[C@@H]1c1ccc(CO)cc1I`, the composite z-score was 0.129 in assay [1]; -0.684 in assay [6]; 0.106 in [7]; 0.234 in assay [8]; 0.0773 in [9]; -0.772 in [10]. Moreover, in assay [12], the composite z-score amounted to 0.337. Besides, the z-score in assay [2] is -1.25 (inactive); in [3], 0.501 (inactive); in assay [4], -0.232 (inactive); in [5], 1.48 (inactive); in assay [11], 0.613 (inactive); in assay [13] it was 4.55 (inactive). In addition, the z-score in [14] was 0.831 (inactive); in [15] it was 0.533 (inactive); in [16], 0.377 (inactive); in [17] it was 0.505; in [18], 1.26 (inactive); in assay [19], -0.666 (inactive). For the same compound, in assay [20], the z-score was 1.26.

These data come from PubChem BioAssay.
